Measured values published in the supplement of paper PMC10849652.
Of roughly 7,900 targets only a part is listed; those with a hit were picked by preference. About 0.6% of all pairs of compound and target were hits. A number with no mark means an inactive call.

Chain of UniProt Q99798 (Q99798 whole entry, looked up): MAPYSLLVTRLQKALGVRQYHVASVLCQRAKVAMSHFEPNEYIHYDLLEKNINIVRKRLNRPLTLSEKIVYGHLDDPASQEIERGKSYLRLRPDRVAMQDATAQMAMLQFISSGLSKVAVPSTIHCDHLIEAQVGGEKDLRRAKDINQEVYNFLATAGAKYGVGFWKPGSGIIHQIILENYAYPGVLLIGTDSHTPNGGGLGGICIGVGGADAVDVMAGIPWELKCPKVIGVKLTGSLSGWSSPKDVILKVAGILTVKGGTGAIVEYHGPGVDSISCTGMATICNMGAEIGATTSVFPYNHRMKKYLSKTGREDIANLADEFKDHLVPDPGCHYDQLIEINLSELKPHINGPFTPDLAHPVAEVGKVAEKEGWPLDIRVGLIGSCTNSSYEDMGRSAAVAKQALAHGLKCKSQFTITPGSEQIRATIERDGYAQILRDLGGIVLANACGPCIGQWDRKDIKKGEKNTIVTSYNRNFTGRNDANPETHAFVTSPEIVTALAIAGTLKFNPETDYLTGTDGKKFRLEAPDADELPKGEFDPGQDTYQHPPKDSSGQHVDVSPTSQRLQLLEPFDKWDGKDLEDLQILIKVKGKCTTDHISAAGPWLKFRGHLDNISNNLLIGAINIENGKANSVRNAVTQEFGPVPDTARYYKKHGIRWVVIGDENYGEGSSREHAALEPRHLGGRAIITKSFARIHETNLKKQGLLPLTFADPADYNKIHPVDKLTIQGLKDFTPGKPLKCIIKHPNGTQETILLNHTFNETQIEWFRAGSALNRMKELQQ
Chain of UniProt O43861 (O43861 whole entry, looked up): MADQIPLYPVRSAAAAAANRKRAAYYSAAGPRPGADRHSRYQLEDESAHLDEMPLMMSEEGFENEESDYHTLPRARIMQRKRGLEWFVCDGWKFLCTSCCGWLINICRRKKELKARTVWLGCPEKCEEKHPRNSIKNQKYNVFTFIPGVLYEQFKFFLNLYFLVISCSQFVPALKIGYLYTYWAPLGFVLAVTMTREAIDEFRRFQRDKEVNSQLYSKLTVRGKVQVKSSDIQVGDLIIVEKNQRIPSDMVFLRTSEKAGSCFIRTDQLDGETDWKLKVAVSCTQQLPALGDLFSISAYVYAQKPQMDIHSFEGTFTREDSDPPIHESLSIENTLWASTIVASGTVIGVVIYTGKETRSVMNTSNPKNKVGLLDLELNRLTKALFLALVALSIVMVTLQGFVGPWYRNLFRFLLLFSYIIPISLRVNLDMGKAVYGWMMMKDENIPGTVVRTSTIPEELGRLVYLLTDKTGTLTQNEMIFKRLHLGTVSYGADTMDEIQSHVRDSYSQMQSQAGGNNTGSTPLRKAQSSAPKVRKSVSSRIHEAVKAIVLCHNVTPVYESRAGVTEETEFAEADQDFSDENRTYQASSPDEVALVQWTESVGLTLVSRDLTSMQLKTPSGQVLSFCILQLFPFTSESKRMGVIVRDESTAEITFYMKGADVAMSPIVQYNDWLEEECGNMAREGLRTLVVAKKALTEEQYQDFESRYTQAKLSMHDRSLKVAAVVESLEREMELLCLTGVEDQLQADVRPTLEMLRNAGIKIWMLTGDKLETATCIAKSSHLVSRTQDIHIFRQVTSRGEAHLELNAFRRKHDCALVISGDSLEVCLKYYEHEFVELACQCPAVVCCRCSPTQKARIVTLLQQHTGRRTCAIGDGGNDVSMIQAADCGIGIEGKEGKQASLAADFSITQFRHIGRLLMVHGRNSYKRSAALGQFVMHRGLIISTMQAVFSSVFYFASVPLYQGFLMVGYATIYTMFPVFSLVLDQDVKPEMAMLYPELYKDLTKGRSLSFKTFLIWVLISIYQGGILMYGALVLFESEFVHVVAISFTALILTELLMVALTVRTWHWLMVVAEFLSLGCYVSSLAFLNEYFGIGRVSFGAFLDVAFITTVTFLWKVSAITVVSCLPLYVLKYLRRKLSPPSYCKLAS
Chain of UniProt Q9NUQ2 (Q9NUQ2 whole entry, looked up): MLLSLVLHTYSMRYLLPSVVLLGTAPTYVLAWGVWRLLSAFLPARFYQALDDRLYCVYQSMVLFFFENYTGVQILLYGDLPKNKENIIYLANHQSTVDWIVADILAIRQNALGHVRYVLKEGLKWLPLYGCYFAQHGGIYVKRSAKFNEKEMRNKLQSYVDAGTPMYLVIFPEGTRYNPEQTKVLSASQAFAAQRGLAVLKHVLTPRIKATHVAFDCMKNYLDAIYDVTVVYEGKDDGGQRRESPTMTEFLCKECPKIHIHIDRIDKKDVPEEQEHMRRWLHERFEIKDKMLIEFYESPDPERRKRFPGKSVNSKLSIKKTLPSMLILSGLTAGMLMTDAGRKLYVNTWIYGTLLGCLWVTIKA
Chain of UniProt Q5JTZ9 (Q5JTZ9 whole entry, looked up): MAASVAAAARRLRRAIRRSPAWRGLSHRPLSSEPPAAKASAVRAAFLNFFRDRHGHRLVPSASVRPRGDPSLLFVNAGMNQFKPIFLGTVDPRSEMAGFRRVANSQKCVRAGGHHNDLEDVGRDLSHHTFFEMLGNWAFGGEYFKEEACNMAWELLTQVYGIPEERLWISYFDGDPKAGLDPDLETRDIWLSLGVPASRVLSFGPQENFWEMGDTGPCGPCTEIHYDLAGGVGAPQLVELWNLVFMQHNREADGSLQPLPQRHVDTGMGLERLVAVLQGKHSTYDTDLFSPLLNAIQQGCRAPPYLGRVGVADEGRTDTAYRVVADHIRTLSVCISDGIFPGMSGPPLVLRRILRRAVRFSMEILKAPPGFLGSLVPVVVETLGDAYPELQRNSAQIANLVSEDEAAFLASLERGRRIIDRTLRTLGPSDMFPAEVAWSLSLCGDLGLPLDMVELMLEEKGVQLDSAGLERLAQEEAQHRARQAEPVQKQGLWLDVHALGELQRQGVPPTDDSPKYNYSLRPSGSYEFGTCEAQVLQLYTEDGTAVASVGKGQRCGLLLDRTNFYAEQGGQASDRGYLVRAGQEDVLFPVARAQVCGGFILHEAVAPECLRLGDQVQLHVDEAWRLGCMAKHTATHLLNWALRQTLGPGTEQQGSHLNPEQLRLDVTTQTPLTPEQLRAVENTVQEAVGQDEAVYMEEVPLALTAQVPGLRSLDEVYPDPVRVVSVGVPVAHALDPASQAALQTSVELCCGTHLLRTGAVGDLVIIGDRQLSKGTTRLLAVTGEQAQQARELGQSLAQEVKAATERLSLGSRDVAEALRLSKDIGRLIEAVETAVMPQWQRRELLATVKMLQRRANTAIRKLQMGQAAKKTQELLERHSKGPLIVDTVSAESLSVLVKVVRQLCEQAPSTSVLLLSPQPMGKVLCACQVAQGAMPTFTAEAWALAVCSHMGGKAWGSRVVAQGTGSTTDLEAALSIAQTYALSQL
Chain of UniProt P53367 (P53367 whole entry, looked up): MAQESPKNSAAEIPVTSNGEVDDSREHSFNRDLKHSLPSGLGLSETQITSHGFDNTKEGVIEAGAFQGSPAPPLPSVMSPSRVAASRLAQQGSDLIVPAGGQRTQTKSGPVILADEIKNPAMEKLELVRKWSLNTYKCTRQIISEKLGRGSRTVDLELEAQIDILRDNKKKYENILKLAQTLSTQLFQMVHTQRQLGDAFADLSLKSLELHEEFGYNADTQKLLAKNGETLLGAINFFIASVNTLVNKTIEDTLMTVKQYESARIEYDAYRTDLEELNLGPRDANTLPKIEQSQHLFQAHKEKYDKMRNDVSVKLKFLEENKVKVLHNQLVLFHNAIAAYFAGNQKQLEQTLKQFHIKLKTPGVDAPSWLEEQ
Chain of UniProt Q9Y6H3 (Q9Y6H3 whole entry, looked up): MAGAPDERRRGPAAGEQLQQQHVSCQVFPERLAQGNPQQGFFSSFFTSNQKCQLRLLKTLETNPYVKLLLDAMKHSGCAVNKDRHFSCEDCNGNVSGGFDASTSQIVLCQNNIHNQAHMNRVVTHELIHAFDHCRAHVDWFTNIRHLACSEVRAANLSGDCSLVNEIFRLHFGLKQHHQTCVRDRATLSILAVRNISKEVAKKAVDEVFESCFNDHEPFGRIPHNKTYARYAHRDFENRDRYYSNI
Chain of UniProt Q8WV93 (Q8WV93 whole entry, looked up): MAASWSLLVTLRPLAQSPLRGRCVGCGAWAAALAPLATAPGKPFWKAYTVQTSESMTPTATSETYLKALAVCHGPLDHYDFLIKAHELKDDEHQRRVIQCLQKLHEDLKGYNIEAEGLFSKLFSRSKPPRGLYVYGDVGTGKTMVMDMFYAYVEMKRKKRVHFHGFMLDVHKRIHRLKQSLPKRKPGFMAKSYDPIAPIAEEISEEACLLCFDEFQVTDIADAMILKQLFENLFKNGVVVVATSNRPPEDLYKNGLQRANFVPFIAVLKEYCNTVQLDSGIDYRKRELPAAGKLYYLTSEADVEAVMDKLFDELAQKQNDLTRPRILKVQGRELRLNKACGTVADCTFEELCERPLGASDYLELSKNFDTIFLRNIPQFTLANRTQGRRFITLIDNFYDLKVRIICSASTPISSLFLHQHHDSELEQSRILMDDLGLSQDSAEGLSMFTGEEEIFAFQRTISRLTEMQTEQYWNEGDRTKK
Chain of UniProt P08758 (P08758 whole entry, looked up): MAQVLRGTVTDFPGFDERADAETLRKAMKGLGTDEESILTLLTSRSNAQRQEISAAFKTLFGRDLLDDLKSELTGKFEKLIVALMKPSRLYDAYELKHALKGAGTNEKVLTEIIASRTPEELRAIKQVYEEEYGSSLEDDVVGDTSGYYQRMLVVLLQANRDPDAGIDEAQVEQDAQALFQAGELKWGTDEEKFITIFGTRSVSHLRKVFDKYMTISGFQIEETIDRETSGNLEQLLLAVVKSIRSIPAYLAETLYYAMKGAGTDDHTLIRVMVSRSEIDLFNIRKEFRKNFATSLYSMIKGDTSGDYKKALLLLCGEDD
Chain of UniProt Q9P287 (Q9P287 whole entry, looked up): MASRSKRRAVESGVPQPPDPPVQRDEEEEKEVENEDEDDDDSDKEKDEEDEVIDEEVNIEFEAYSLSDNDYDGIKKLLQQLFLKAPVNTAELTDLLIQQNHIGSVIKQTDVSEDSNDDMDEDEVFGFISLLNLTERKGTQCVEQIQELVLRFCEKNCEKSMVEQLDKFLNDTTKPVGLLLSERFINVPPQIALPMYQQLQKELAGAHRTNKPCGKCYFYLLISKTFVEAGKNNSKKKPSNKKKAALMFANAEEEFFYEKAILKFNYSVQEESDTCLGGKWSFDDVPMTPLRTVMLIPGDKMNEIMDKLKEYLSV

These targets were tested with CO[C@H]1C[C@@H]2CC[C@@H](C)[C@@](O)(O2)C(=O)C(=O)N2CCCC[C@H]2C(=O)O[C@H]([C@H](C)C[C@@H]2CC[C@H](n3cnnn3)[C@H](OC)C2)CC(=O)[C@H](C)/C=C(\C)[C@@H](O)[C@@H](OC)C(=O)[C@H](C)C[C@H](C)/C=C/C=C/C=C/1C [zotarolimus] (assay: log2 fold change, soluble protein after heating vs DMSO (PISA); higher = thermal stabilisation; K562 cells, 10 uM, 30 min; active = over 0.2 and 3.5 SD of the protein, either way, in both replicates (recomputed)).
Outline: (§1)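 K562 cells at 2×10^6 cells/mL were exposed to 10 μM compound for 30 min, then aliquots were heated for 3 min across 48°C-58°C, pooled, and extracted in PBS containing 0.5% NP-40 at 4°C. The supernatant after 21,000xg for 90 min was taken as soluble protein and measured by TMTpro 16plex LC-MS/MS with channel sums equalised. Thermal stability is reported relative to control samples, with values from duplicates. Fold changes are given on a log2 scale.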
In the case of AFG1L (UniProt Q8WV93), the log2 fold change is reported as 0.018. BCCIP isoform 2 (UniProt Q9P287) gave a log2 fold change of -0.002. Work on ANXA5 (UniProt P08758) yielded a log2 fold change of 0.049. Target ADRM1 (UniProt Q16186) has a log2 fold change of 0.057. For ATP9B (UniProt O43861), the log2 fold change was -0.054. ACSL3 (UniProt O95573) gave a log2 fold change of 0.019. For ATP23 (UniProt Q9Y6H3), the log2 fold change was 0.005. With ACO2 (UniProt Q99798) the log2 fold change was 0.015. Work on ARFIP1 (UniProt P53367) yielded a log2 fold change of -0.021. Work on AGPAT5 (UniProt Q9NUQ2) yielded a log2 fold change of 0. In the case of AARS2 (UniProt Q5JTZ9), the log2 fold change is reported as 0.029.

These targets were tested with COc1cc(C(=O)O)ccc1NC(=O)[C@@H]1N[C@@H](CC(C)(C)C)[C@](C#N)(c2ccc(Cl)cc2F)[C@H]1c1cccc(Cl)c1F [idasanutlin] in the same assay as above.
Outline: as §1
With ARGLU1 (UniProt Q9NWB6) the log2 fold change was 0.171. Target AP4S1 (UniProt Q9Y587) has a log2 fold change of -0.061. With ACTR1B (UniProt P42025) the log2 fold change was -0.136. In the case of ALG11 (UniProt Q2TAA5), the log2 fold change is reported as -0.051. Work on AKR1C2 (UniProt P52895) yielded a log2 fold change of -0.015. ATG9A (UniProt Q7Z3C6) showed a log2 fold change of -0.003. For ADH5 (UniProt P11766), the log2 fold change was -0.037. AAR2 (UniProt Q9Y312) was tested, and the log2 fold change was 0.002. APPL1 (UniProt Q9UKG1) showed a log2 fold change of -0.076. ACAD9 (UniProt Q9H845) was tested, and the log2 fold change was 0.017. ACOX3 (UniProt O15254) was tested, and the log2 fold change was 0.074. ALDH2 (UniProt P05091) showed a log2 fold change of -0.104. With ARL1 (UniProt P40616) the log2 fold change was -0.254 (active). AGAP3 isoform 4 (UniProt Q96P47) showed a log2 fold change of 0.12. Work on ATP1B3 (UniProt P54709) yielded a log2 fold change of 0.014. ATP6AP1 (UniProt Q15904) was tested, and the log2 fold change was 0.009. ACSL1 (UniProt P33121) was tested, and the log2 fold change was -0.017. Work on ALDH9A1 isoform 3 (UniProt P49189) yielded a log2 fold change of -0.006. BOP1 (UniProt Q14137) showed a log2 fold change of 0.077. ATF7 isoform 6 (UniProt P17544) was tested, and the log2 fold change was 0.084. Work on ATP6V1F isoform 2 (UniProt Q16864) yielded a log2 fold change of 0.095. Work on BTAF1 (UniProt O14981) yielded a log2 fold change of -0.095. AIFM2 (UniProt Q9BRQ8) gave a log2 fold change of -0.017. AFG1L (UniProt Q8WV93) showed a log2 fold change of 0.016. With BCCIP isoform 2 (UniProt Q9P287) the log2 fold change was -0.021. ANXA5 (UniProt P08758) showed a log2 fold change of -0.013. ADRM1 (UniProt Q16186) showed a log2 fold change of -0.073. ATP9B (UniProt O43861) was tested, and the log2 fold change was 0.022. ACSL3 (UniProt O95573) showed a log2 fold change of -0.127. Target ATP23 (UniProt Q9Y6H3) has a log2 fold change of 0.032. Work on ACO2 (UniProt Q99798) yielded a log2 fold change of -0.086. With ARFIP1 (UniProt P53367) the log2 fold change was 0.094. Work on AGPAT5 (UniProt Q9NUQ2) yielded a log2 fold change of -0.044. In the case of AARS2 (UniProt Q5JTZ9), the log2 fold change is reported as -0.107.
